The values below come from the supplement of paper PMC4840960.

Unmarked numbers belong to inactive results.

The experiment deals with E18 rat cortical neuron-glia co-culture. The experiment can be described thus: myelination (MBP fiber length per Olig2+ nucleus), % of 1 µM DAPT response (DMSO = 0) (% of DAPT); higher = more myelination, active = 50 or more. The following applies: 1 µM; treatment time: 8 days (DIV5-DIV13). An outline of the steps: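 Rat cortical co-cultures from E18 tissue were dissociated with papain and plated at 20,000 cells/well on 96-well plates coated with poly-d-lysine/laminin. From DIV5 to DIV13, library compounds were added at 1 or 5 µM in myelination medium. After fixation in 4 % paraformaldehyde, cultures were immunostained for MBP and Olig2 and counterstained with DAPI, and four 10X fields were analysed in each of duplicate wells. The myelination value is the length of continuous straight MBP fibers per Olig2+ nucleus, normalised so that 0.1 % DMSO is 0 and a 1 µM positive control is 100.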
In the case of `C=CC[C@@H]1/C=C(\C)C[C@H](C)C[C@H](OC)[C@H]2O[C@@](O)(C(=O)C(=O)N3CCCC[C@H]3C(=O)O[C@H](/C(C)=C/[C@@H]3CC[C@@H](O)[C@H](OC)C3)[C@H](C)[C@@H](O)CC1=O)[C@H](C)C[C@@H]2OC` [Tacrolimus], the myelination was -24.6. As for `Cc1c(O)cccc1C(=O)N[C@@H](CSc1ccccc1)[C@H](O)CN1C[C@H]2CCCC[C@H]2C[C@H]1C(=O)NC(C)(C)C` [Nelfinavir], the myelination is -42.1. Take `CNC(=N)NCCC[C@H](N)C(=O)O`: the myelination is -37.1. In the case of `N[C@@H]1CONC1=O` [Cycloserine], the myelination was -22.5. The same measure for `CCN(CC)CC(=O)Nc1c(C)cccc1C` [Lidocaine]: -26.3; for `CCC1(c2ccccc2)C(=O)NCNC1=O` [Primidone]: 3.26.
